Assay outcomes (PubChem)
Hits are enriched below; roughly 2.4% of the tested compounds scored in any of these assays.
S1P4 antag – human S1P4 receptor antagonism. O95977. S1P4-expressing cells, antagonist mode, reporter read-out. inhibition, % at 4.98 µM. 0.26% of 220,000 active. AID 1510; in the data active means inhibition above about 29%;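 further: 0% = wells stimulated with agonist and 100% = vehicle wells without agonist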
Target sequence (O95977 whole entry, looked up): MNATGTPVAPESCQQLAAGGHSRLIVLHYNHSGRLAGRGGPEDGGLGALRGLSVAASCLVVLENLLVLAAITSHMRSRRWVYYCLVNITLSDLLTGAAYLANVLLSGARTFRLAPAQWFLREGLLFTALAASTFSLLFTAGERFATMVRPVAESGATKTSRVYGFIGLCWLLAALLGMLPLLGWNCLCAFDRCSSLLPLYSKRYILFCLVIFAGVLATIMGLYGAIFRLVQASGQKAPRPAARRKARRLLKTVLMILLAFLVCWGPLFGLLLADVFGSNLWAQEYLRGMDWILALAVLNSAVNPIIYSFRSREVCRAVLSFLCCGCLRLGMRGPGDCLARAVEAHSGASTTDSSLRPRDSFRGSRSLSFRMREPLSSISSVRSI
PGE2 EP2 inh – EP2 receptor (human) inhibition | P43116 | C6 glioma cells expressing human EP2, cAMP TR-FRET; cells stimulated with saturating PGE2 | inhibition, % at 25 µM | 0.52% of 260,000 active | AID 1422;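 active means percent inhibition above 40 after rounding to a whole number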;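 further: rat C6 glioma host cells with rolipram phosphodiesterase inhibitor present; the protocol text gives 20 µM as final concentration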
S1P3 antagonist – S1P3 (human) receptor antagonism | inhibition, % at 4.98 µM | CHO S1P3 NFAT-BLA reporter, FRET fluorescence, antagonist mode | Q99500 | 0.27% of 170,000 active;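 active means inhibition above the plate cutoff, the mean inhibition of test wells on that plate plus 3 SD, cut at about 28% in these data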;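 further: cells challenged with S1P at its EC80 of 0.8 µM; blue over green emission ratio from cleaved BLA substrate after 4 h stimulation; 0% = S1P-stimulated wells and 100% = unstimulated DMSO-only wells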
Target sequence (Q99500 whole entry, looked up): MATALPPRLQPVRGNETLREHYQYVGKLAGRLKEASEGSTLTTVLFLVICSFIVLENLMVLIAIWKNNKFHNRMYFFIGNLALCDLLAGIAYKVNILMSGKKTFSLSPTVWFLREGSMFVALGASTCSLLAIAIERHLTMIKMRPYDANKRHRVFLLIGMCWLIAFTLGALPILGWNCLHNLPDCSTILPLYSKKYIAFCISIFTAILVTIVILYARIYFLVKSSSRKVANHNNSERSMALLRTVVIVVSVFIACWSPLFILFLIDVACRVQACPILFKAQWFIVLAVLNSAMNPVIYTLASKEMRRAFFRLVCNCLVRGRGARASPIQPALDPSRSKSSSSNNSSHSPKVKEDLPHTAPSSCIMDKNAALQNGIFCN
EP2 mod – modulates human prostaglandin E2 receptor EP2 signaling; induction, % at 25 µM; 0.83% of 260,000 active; EP2-expressing cells, cAMP HTRF FRET, PGE2 co-stimulation;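 active means compounds whose cAMP rise, as percent of the full-agonist control response, exceeds 60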;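 further: rat C6 glioma line stably carrying human EP2 under a CMV promoter; the protocol text gives 20 µM as final concentration; 100% = response of wells given 1 µM PGE2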
S1P4 agonist – activates the human S1P4 receptor; O95977; S1P4-expressing cell line, agonist reporter assay; activation, % at 4.98 µM; 0.35% of 220,000 active; AID 1509; in the data active means activation above about 11%;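 further: 0% = DMSO vehicle and 100% = reference agonist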
INS promoter inh – TRM-6 insulin promoter activity inhibition | inhibition, % at 2 µM | 0.9% of 130,000 active | TRM-6 cells (human fetal islet line), insulin promoter-eGFP reporter, imaging; reporter expression induced with tamoxifen;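 active means inhibition above the mean plus 3 SD, with well images judged a real hit on visual review, cut at about 60% in these data, passing the limit was not always enough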
S1P4 agonist cf – human S1P4 agonism, confirmation; shares compounds with S1P4 agonist; S1P4 agonist cell-based reporter assay; activation, % at 4.98 µM; 7% of 740 active; in the data active means activation above about 12%;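 further: 0% = vehicle and 100% = full reference agonist response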
S1P1 ag – counter-screen for S1P4 agonists: agonists of human S1P1 | shares compounds with S1P4 agonist | S1P1 agonist cell-based assay, activation | activation, % at 4.98 µM | 4% of 740 active | AID 1563; in the data active means activation above about 21%;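 further: 0% = vehicle wells and 100% = reference agonist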
An asterisk follows results filed as active; · = not tested or not shown.

SMILES | S1P4 antag | PGE2 EP2 inh | S1P3 antagonist | EP2 mod | S1P4 agonist | INS promoter inh | S1P4 agonist cf | S1P1 ag
CN(C)CCNC(=O)Cc1ncc(C(F)(F)F)cc1Cl | -7.8 | 3.0 | -5.2 | -4.0 | 2.4 | -27.3 | · | ·
CCOC(=O)c1sc2ccccc2c1NC(=O)c1coc2ccccc2c1=O | -36.1 | 4.8 | -13.0 | 21.4 | 5.6 | -2.0 | · | ·
Cc1nn(Cc2ccc(F)cc2)c(C)c1NC(=O)c1cc(-c2ccc3c(c2)OCO3)on1 | -4.1 | 4.7 | 6.1 | -39.2 | -0.3 | · | · | ·
COc1cccc(NC(=O)CSc2nnc(Cc3cccs3)n2-c2ccc(C)cc2)c1 | -2.7 | 4.4 | · | 1.9 | 13.0* | 0.0 | -2.2 | -5.0
O=S(=O)(c1ccccc1)c1ccc(C(F)(F)F)cn1 | 6.2 | 4.8 | -5.4 | -8.1 | 34.8* | 28.6 | -3.2 | -4.0
CCOC(=O)c1c(-n2c(C)cc(C=O)c2C)sc2c1CCCC2 | -11.8 | 7.3 | · | 47.8 | 16.1* | · | 21.1* | -7.4
C/C(CC1CC(COCC(C)C)OC1=O)=N\NC(N)=S (stereo unspecified) | -9.1 | 11.9 | -14.1 | 16.8 | 12.7* | 21.4 | -1.6 | -0.6
Cc1ccc(Cn2nc(C)c(NC(=O)c3cc(-c4ccc5c(c4)OCO5)on3)c2C)cc1 | 4.1 | 14.3 | 26.9 | -25.4 | 19.2* | 5.0 | -1.9 | 0.1
O=C(Nc1ccc(-c2cc3ccccc3oc2=O)cc1)c1cccnc1 | · | 12.8 | · | 4.8 | · | · | · | ·
Cc1cc(C(=O)CN2C(=O)NC(C)(CC(C)C)C2=O)c(C)n1-c1ccc2c(c1)OCO2 (stereo unspecified) | -9.5 | 7.3 | 3.3 | 13.0 | 13.2* | · | -1.9 | -0.5
Cc1cccc(N=c2oc3cc(O)ccc3cc2C(N)=O)c1 | -51.8 | 14.1 | 4.0 | -1.9 | 48.1* | · | 4.6 | 12.7
CCCCCOCC1CC(C/C(C)=N/NC(N)=S)C(=O)O1 (stereo unspecified) | -4.3 | 9.0 | -8.2 | 6.6 | 1.1 | 21.4 | · | ·
Cn1c(O)c(N=NC(=S)Nc2ccccc2F)c2cc(S(=O)(=O)N3CCOCC3)ccc21 | 15.4 | 2.2 | 0.9 | 10.0 | 17.1* | · | -1.5 | -1.3
O=C(Nc1nnc(C2CC2)s1)c1ccc(S(=O)(=O)c2ccccc2)cc1 | -13.8 | 10.8 | · | 28.0 | 14.1* | -55.9 | -1.7 | 0.9
CCOC(=O)N1CCN(S(=O)(=O)c2ccc(OCC)cc2)CC1 | 13.4 | · | · | -14.9 | 0.8 | · | · | ·
CCc1nc(SCC(=O)Nc2ccccc2C)c2ccccc2n1 | · | 8.1 | · | -17.6 | · | · | · | ·
Cc1cc(C)nc(SC2CCCCC2=O)n1 (stereo unspecified) | · | 5.9 | · | -19.2 | · | · | · | ·
O=C(CSc1nnc(CNC(=O)c2cccs2)o1)Nc1ccccc1 | -5.9 | 10.1 | -16.1 | 3.6 | 12.2* | 23.1 | 0.1 | -5.5
COc1ccc(OC)c(/C=N/NC(=O)Cc2nc3ccccc3[nH]2)c1 | -26.9 | 3.1 | 2.8 | -33.6 | 11.5* | 56.0 | -1.8 | -7.7
O=C(CN1C(=O)CSc2ccc(S(=O)(=O)N3CCOCC3)cc21)NCCCN1CCOCC1 | -3.2 | 2.1 | -22.0 | 15.9 | 17.2* | -58.3 | -2.0 | -3.8
O=C(O)c1ccccc1C(=O)Nc1ccc(Br)c(C(F)(F)F)c1 | -3.9 | 3.7 | 2.2 | -10.0 | 0.4 | · | · | ·
CCCCC(=O)O[C@H]1CCC2C3CCc4cc(O)ccc4C3CC[C@@]21C (stereo partly specified) | · | 8.1 | · | 18.6 | · | · | · | ·
O=S(=O)(c1ccc(-c2cn3ccccc3n2)cc1)N1CCOCC1 | -5.6 | 10.2 | · | -9.7 | 67.9* | -15.2 | -1.6 | 3.0
COc1ccc(CNC(=O)c2sc3nc4c(c(C(F)(F)F)c3c2N)CCC4)cc1 | -15.8 | 6.5 | -2.8 | -5.1 | 195.9* | -47.7 | -1.9 | -8.5
CCC(c1nnnn1C1CCCCC1)N(CCc1cccc(C)c1)Cc1cc2cccc(C)c2[nH]c1=O (stereo unspecified) | · | 1.1 | · | 2.8 | · | · | · | ·
SMILES | S1P4 antag | PGE2 EP2 inh | S1P3 antagonist | EP2 mod | S1P4 agonist | INS promoter inh | S1P4 agonist cf | S1P1 ag
CC(=O)N(CCCN(C)C)Cc1ccccn1 | 4.4 | 10.2 | -21.3 | -15.4 | 20.2* | · | -2.5 | -6.6
O=C(Cc1ncc(C(F)(F)F)cc1Cl)NCCc1ccccn1 | 6.1 | 7.7 | 1.0 | 15.6 | 13.0* | 20.0 | -0.8 | 5.0
c1ccc(C[n+]2cccc(-c3ccccc3)c2)cc1 | -19.6 | 7.3 | -3.8 | 7.4 | 0.8 | 1.6 | · | ·
COc1ccc(C2c3cc(OC)c(OC)cc3CCN2C2CC(=O)N(c3ccccc3)C2=O)cc1OC (stereo unspecified) | -2.5 | 4.3 | · | 30.7 | 18.1* | -9.7 | 0.0 | -3.1
O=C(Cc1ccccc1[N+](=O)[O-])N1CCN(c2ccc(F)cc2)CC1 | -7.0 | 4.5 | 17.6 | 11.3 | 74.5* | 0.0 | -2.4 | -8.2
COc1ccc2cc(CN(Cc3ccc(C)cc3)Cc3nnnn3C3CCCC3)c(=O)[nH]c2c1 | · | 11.4 | · | 23.0 | · | · | · | ·
Cc1cccc(C2(O)CCN(C(=O)c3cnn(-c4ccc(F)cc4)c3)CC2)c1 | · | 9.0 | · | -97.5 | · | · | · | ·
COc1ccc(C2NC(=O)C(C#N)=C(S)N2c2cccc(C)c2)cc1OC (stereo unspecified) | -11.9 | 6.4 | 3.6 | 3.9 | 15.3* | · | -1.6 | 2.8
COc1ccccc1N=c1oc2cc(O)ccc2cc1C(=O)NCC1CCCO1 (stereo unspecified) | -35.4 | 6.2 | 4.3 | 27.3 | 38.0* | 16.7 | 0.8 | 1.8
O=C(Nc1ccc2ccccc2c1)N1CCN(c2ncccc2C(F)(F)F)CC1 | -13.8 | 10.4 | 6.4 | -24.8 | 15.8* | · | -0.6 | 1.9
COc1cc(Cn2c(-c3ccc(O)c(OC)c3)nc3ccccc32)ccc1O | -3.5 | 5.1 | 3.2 | 54.9 | 0.9 | · | · | ·
Nc1c(C(=O)c2ccc(Cl)cc2)oc2ccccc12 | 8.2 | 9.2 | 8.6 | 21.3 | 0.8 | -23.5 | · | ·
O=C(N/N=C\c1ccc(O)c([N+](=O)[O-])c1)c1ccccc1-n1cccc1 | -26.3 | 6.9 | 3.1 | -23.5 | 15.8* | 21.4 | -2.2 | 0.7
Cc1ccc(C2(O)CCN(CCNC(=O)c3cc(C)c(C)s3)CC2)cc1 | · | 2.3 | · | -78.4 | · | · | · | ·
COC(=O)c1ccc(Cn2nc(C)c3cccn3c2=O)o1 | · | · | · | 6.5 | · | · | · | ·
CC(=O)N(C)c1nc(-c2ccc(C)cc2)cs1 | · | 6.2 | · | 1.8 | · | · | · | ·
CCOC(=O)C(Cc1cc(C(C)=O)ccc1OCC)C(=O)OCC | -40.4 | 12.7 | -13.8 | 15.4 | 2.0 | -24.3 | · | ·
CCn1c(=O)c(C(=O)NCCCl)c(O)c2ccccc21 | · | 9.1 | · | -7.5 | · | · | · | ·
Cc1ccc(C(N)=S)c(C)c1 | 4.4 | 6.7 | -6.6 | -18.1 | 17.1* | -11.1 | -2.3 | 1.2
O=C(Cn1cnc2ccccc2c1=O)N1CC[C@@H](c2ccccc2)[C@H](O)C1 | · | 8.8 | · | -21.4 | · | · | · | ·
Cc1cc(C=NCCCO)c(C)n1-c1cc(Cl)ccc1Cl | -15.1 | 8.6 | 1.9 | 32.2 | 13.2* | 14.3 | 21.4* | 4.4
CC(C)(C)NC(=O)C(c1cccs1)N(C(=O)c1csnn1)c1cccc(Cl)c1 (stereo unspecified) | · | 8.9 | · | -6.3 | · | · | · | ·
CC(C)c1nnc(NC(=O)CC2CC3CCC2C3)s1 (stereo unspecified) | · | 12.7 | · | -19.8 | · | · | · | ·
